The nature of assay [1]: NCI Yeast Anticancer Drug Screen. Data for the rad50 strain (AID 155).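 Note: 0% = growth of vehicle-only cultures of the same strain.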 The following applies: S. cerevisiae rad50 strain growth inhibition; at 50.0 µM; stronger effect = higher value. Put shortly: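 Vehicle-treated cultures provide the reference for the growth inhibition reported for compound-exposed, repair-deficient yeast.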
Assay [2] can be described thus: NCI Yeast Anticancer Drug Screen. Data for the mec2-1 strain (AID 157). The following applies: S. cerevisiae mec2-1 strain, at 50.0 µM, stronger effect = higher value. The procedure, abridged: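 Each compound was tested on mec2-1 yeast, a strain altered in DNA damage repair or cell cycle control. Growth inhibition is reported relative to vehicle.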
Assay [3] can be described thus: NCI Yeast Anticancer Drug Screen. Data for the sgs1 mgt1 strain (AID 161).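 Note: 0% = growth of cultures given vehicle only.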 To be noted: S. cerevisiae sgs1 mgt1 strain, at 50.0 µM, stronger effect = higher value. Put shortly:
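Genetically altered yeast, compound exposure, growth inhibition relative to vehicle.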

Assay [4] is described as follows: NCI Yeast Anticancer Drug Screen. Data for the cln2 rad14 strain (AID 165).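 Note: 0% = growth equal to vehicle treated cultures.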 The following applies: S. cerevisiae cln2 rad14 strain, at 50.0 µM, stronger effect = higher value. The procedure, abridged: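 Test compounds were added to cln2 rad14 yeast cultures; inhibition of growth was then determined by comparison with vehicle treatment.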
The nature of assay [5]: NCI Yeast Anticancer Drug Screen. Data for the bub3 strain (AID 167). The following applies: S. cerevisiae bub3 mutant strain, at 50.0 µM, stronger effect = higher value. The procedure, abridged: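 Mutant yeast screening strain plus compound; vehicle-treated cultures serve as the 0% inhibition reference.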
Assay [6] in a line: NCI Yeast Anticancer Drug Screen. Data for the mlh1 rad18 strain (AID 175). The following applies: S. cerevisiae mlh1 rad18 strain growth inhibition; at 50.0 µM; stronger effect = higher value. The procedure, abridged:
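Inhibition values reflect reduced growth of mutant yeast versus vehicle-treated controls following compound exposure; the mutations affect DNA damage repair.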

The panel holds about 79,000 compounds, 15% with a hit somewhere; the sample as a whole holds those more often. Values without a mark were called inactive. The source made the active and inactive calls. Cut-off read from the data, not from the text of the source: active = growth inhibition above about 70%; inactive = the rest. Where a SMILES comes first, the peptide text is derived from it. [ ]: non-standard residue; d: D form. The star is where a group is joined. ξ: configuration not given here. ξF = NC(Cc1ccccc1)C(=O)O; Cbz = O=C(OCc1ccccc1)*; Aib = CC(C)(N)C(=O)O; NHNH2 = NN*

As to `CCCCCCCCc1cc(CN(C)C)c(O)c(C(C)(C)CC(C)(C)C)c1`, the growth inhibition in assay [1] was -13.7%; in assay [2], 2.35%; in assay [3], 27.3%; in assay [4] it was 16.7%; in assay [5] it was 16%; in assay [6] it was 8.3%.
Take `CCOC(=O)NC(C(N)=O)C(N)=O`: the growth inhibition in assay [1] is -0.3%; in assay [2] it was 15.8%; in assay [3] it was -1.6%; in assay [4] it was -44%; in assay [5] it was -13.3%; in assay [6], -2.45%.
`S=c1sc2c(Cl)nc(Cl)nc2n1-c1ccccc1`: the growth inhibition in assay [1] was -17.2%; in assay [2], -4.95%; in assay [3], -13.6%; in assay [4], -1%; in assay [5], 9.65%; in assay [6], -11.2%.
Regarding `NC(=NC1CCCCC1)/N=C(/N)Nc1ccc(Cl)cc1`, the growth inhibition is 26.8% in assay [1]; 0.2% in assay [2]; 5% in assay [3]; -29.6% in assay [4]; 4.7% in assay [5]; 14.4% in assay [6].
In the case of `Cc1cc(C2(c3cc(C)c(O)c4ncccc34)OC(=O)c3ccccc32)c2cccnc2c1O`, the growth inhibition in assay [1] was 84.6% (active); in assay [2], 85.5% (active); in assay [3] it was 50.6%; in assay [4], 44%; in assay [5], 66%; in assay [6], 87.5% (active).
Turning to `CCC1CCCCC1O` (stereo unspecified), the growth inhibition in assay [1] was 1.6%; in assay [2] it was -7%; in assay [3], -30.5%; in assay [4], 7.35%; in assay [5], -22.7%; in assay [6] it was 6.1%.
With `CC(C)(NC(=O)OCc1ccccc1)C(=O)NC(Cc1ccccc1)C(=O)NN` (stereo unspecified) (Cbz-[Aib]-[ξF]-NHNH2), the growth inhibition in assay [1] was 0.55%; in assay [2] it was 7.35%; in assay [3], 7%; in assay [4], 20.9%; in assay [5], 15.4%; in assay [6] it was -20.1%.
Regarding `COC(=O)C(=O)C(C(=O)C=C(C)C)C(=O)C(=O)Nc1cc(C(F)(F)F)ccc1Cl` (stereo unspecified), the growth inhibition in assay [1] was -3%; in assay [2] it was -1.4%; in assay [3], 6%; in assay [4], -57.1%; in assay [5] it was 1.15%; in assay [6] it was -10.8%.
Consider `CC1(C)N=C(/C(Cl)=[N+](/[O-])C(=O)c2ccc(F)cc2)C(C)(C)N1O`, for which the growth inhibition in assay [1] was -15.5%; in assay [2], -35.3%; in assay [3], -27.2%; in assay [4] it was 16.7%; in assay [5], -25.8%; in assay [6], -25.9%.
With `CCOC(=O)CCC(N)C(N)=O` (stereo unspecified), the growth inhibition in assay [1] was 28.2%; in assay [2], -6.45%; in assay [3] it was 16%; in assay [4], 8.65%; in assay [5], 11.4%; in assay [6], 23.9%.
Turning to `ClCC1CCC(CCl)CC1` (stereo unspecified), the growth inhibition in assay [1] was -31.6%; in assay [2], -18.4%; in assay [3], -15.2%; in assay [4], -5.95%; in assay [5], -21.7%; in assay [6] it was -16.1%.
Take `Cc1ccc2nc(NS(=O)(=O)c3cc(C)c(Cl)cc3S)[nH]c2c1`: the growth inhibition is 9.35% in assay [1]; 4.35% in assay [2]; 9.1% in assay [3]; 8.25% in assay [4]; 16.4% in assay [5]; 39.9% in assay [6].
In the case of `CC1=C(CC2C(=O)N(c3ccccc3)S(=O)(=O)NC2C)C(=O)N(c2ccccc2)S(=O)(=O)N1C` (stereo unspecified), the growth inhibition was 20.1% in assay [1]; 4% in assay [2]; -14% in assay [3]; -17.1% in assay [4]; -1.65% in assay [5]; 8.5% in assay [6].
On to `COc1ccc(CCN2C(=O)C(=O)N(C(C)C)C2=O)cc1OC`, for which the growth inhibition was 7.9% in assay [1]; 1.6% in assay [2]; 13% in assay [3]; 16.4% in assay [4]; 4.85% in assay [5]; 14.7% in assay [6].
Turning to `N#Cc1ncn(CCO)c1N`, the growth inhibition in assay [1] is 8.7%; in assay [2], -22.4%; in assay [3], 3.3%; in assay [4], 3.9%; in assay [5], -3.95%; in assay [6], -43.5%.
As to `CC(=O)Nc1nnc(S(C)(=O)=O)s1`, the growth inhibition in assay [1] was -29.6%; in assay [2], -29%; in assay [3], -55.6%; in assay [4], 7.25%; in assay [5], -36.9%; in assay [6], -33%.
Consider `CC(=NCCN=C(C)c1ccc(Br)cc1)c1ccc(Br)cc1`, for which the growth inhibition in assay [1] was 16.9%; in assay [2] it was -6.95%; in assay [3], -21.8%; in assay [4], -2%; in assay [5], 2.4%; in assay [6] it was 1.1%.
As to `OCc1cc(Cl)cc(Cc2cc(Cl)cc(Cc3cc(Cl)cc(Cc4cc(Cl)cc(Cc5cc(Cl)cc(CO)c5O)c4O)c3O)c2O)c1O`, the growth inhibition was -14.8% in assay [1]; -17.4% in assay [2]; -9.35% in assay [3]; -28.4% in assay [4]; -18.9% in assay [5]; -27.9% in assay [6].
Consider `Cc1ccccc1C(=O)N(C(C)C)C(C)C`, for which the growth inhibition is 12.8% in assay [1]; -6.45% in assay [2]; 7.2% in assay [3]; -12.6% in assay [4]; 15.2% in assay [5]; 1% in assay [6].
In the case of `CCCCCCCCCCCCCCCCCCC(CO)CO`, the growth inhibition in assay [1] was -22.4%; in assay [2], -20.6%; in assay [3], -8.65%; in assay [4], -45%; in assay [5], -10.2%; in assay [6], 1.8%.
As for `CSc1cc(/C=C/c2ccccc2)ccc1N`, the growth inhibition in assay [1] is 1%; in assay [2], 1.5%; in assay [3], -9.45%; in assay [4], -33.5%; in assay [5], 5.25%; in assay [6], 2%.

For the origin of these results see PubChem BioAssay (NCI).
